Only a part of the results of these assays is listed, not drawn at random.
What follows are molecules tested against T1, Protein RecA (Mycobacterium tuberculosis) (UniProt P9WHJ3) (assay: M. tuberculosis H37Rv growth inhibition, dose response, strain H37Rv (AID 489010);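 further: whole Mycobacterium tuberculosis cells grown in culture and not purified RecA protein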).
T1 sequence (whole entry): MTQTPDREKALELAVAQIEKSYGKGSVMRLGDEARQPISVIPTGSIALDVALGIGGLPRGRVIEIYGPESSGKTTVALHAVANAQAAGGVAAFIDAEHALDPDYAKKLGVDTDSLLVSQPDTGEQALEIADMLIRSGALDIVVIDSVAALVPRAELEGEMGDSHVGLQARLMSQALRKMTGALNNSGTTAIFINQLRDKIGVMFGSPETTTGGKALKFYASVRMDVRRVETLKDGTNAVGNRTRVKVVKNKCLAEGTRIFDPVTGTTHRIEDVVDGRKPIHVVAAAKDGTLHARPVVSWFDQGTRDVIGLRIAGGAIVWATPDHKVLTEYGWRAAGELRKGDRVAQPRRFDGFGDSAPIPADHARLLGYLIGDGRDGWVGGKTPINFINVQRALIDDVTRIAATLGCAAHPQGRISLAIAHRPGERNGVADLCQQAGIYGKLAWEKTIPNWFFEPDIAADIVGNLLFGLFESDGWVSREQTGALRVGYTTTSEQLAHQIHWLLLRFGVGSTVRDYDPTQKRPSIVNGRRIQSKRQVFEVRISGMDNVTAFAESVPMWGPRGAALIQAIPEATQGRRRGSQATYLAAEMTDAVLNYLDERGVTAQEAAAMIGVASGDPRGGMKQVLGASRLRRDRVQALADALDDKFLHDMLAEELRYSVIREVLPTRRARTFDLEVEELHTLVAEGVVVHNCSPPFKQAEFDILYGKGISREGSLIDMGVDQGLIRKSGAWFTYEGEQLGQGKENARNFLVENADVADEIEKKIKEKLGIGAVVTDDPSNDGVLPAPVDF
Format: functional

**Q.** `CC(CCc1ccccc1)NC(=O)COC(=O)c1cc(NS(=O)(=O)c2ccc(Cl)c([N+](=O)[O-])c2)ccc1O` (centres undefined) was tested. Which IC90 did it give?
**A.** The IC90 was > 100 µM (active).

**Q.** For `Cc1cc(C)c(S(=O)(=O)/N=C2\C=C(Nc3ccc(C(=O)O)cc3)C(=O)c3ccccc32)c(C)c1`, which IC90 is on record?
**A.** Its IC90 is > 100 µM (active).

**Q.** Which IC90 does the source give for `O=C(NC1CCCCC1)C(c1cccnc1)N(C(=O)CCl)c1cccc(Cl)c1` (centres undefined) here?
**A.** Its IC90 is 28 µM (active).

**Q.** How did the IC90 turn out when `Cc1oc2c(c1C(=O)N1CCOCC1)C(=O)c1ccccc1C2=O` was run?
**A.** The IC90 was 35.2 µM (active).

**Q.** How did the IC90 turn out when `Cc1[nH]n(-c2ccccc2)c(=O)c1C(C[N+](=O)[O-])c1ccc(F)cc1` (centres undefined) was run?
**A.** Its IC90 is 32.8 µM (active).

**Q.** For `O=C1NC(=S)N(C2CCCCC2)C(=O)/C1=C/NNC(=O)c1ccccc1O`, which IC90 is on record?
**A.** Its IC90 is > 100 µM (active).

**Q.** With `CCCCCCCCCCn1c2c(c(=N)c3c1CCC3)CCC2` as the molecule, how does the IC90 read?
**A.** The IC90 was 3.39 µM (active).

**Q.** `CCN(CC)CCNC(=O)c1ccc2c(c1NCCO)C(=O)c1ccccc1C2=O` was tested. Which IC90 did it give?
**A.** Its IC90 is > 100 µM (active).

**Q.** For `O=C(CCl)N1c2ccccc2OCC1c1ccccc1` (centres undefined), which IC90 is on record?
**A.** The IC90 was 4.03 µM (active).

**Q.** For `Cc1ccc(N(C(=O)CCl)C(C(=O)NC2CCCCC2)c2cccnc2)cc1C` (centres undefined), which IC90 is on record?
**A.** The IC90 was 30.1 µM (active).

**Q.** `Cc1cccc(Cn2nnc3c2C(=O)c2ccccc2C3=O)c1` was tested. Which IC90 did it give?
**A.** The IC90 was 52.6 µM (active).

**Q.** `CN(C1=C(NC(=O)c2ccccc2)C(=O)c2ccccc2C1=O)C1CCS(=O)(=O)C1` (centres undefined) was tested. Which IC90 did it give?
**A.** Its IC90 is > 100 µM (active).

**Q.** For `Cn1nc(-c2ccc(Cl)cc2)nc2c(=O)n(C)c(=O)nc1-2`, which IC90 is on record?
**A.** The IC90 was 20 µM (active).

**Q.** `CCn1nc(/C=C/c2ccccc2)nc2c(=O)n(C)c(=O)nc1-2` was tested. Which IC90 did it give?
**A.** The IC90 was 15.4 µM (active).

**Q.** For `CC(C)(C)c1csc(Sc2ccc([N+](=O)[O-])cn2)n1`, which IC90 is on record?
**A.** Its IC90 is > 100 µM (active).

**Q.** With `COc1cc2c(cc1OC)-c1c(OC)c(OC)cc3c1C(C2)N(C)CC3` (centres undefined) as the molecule, how does the IC90 read?
**A.** The IC90 was 40.2 µM (active).

**Q.** `COc1ccc2nc(C)cc(Sc3nc4ccccc4s3)c2c1` was tested. Which IC90 did it give?
**A.** The IC90 was > 100 µM (active).

**Q.** `CCC(C)[C@@H](NC(=O)OC(C)(C)C)c1nnc(S(=O)(=O)Cc2cccc(C)c2)o1` (some centres undefined) was tested. Which IC90 did it give?
**A.** The IC90 was > 100 µM (active).

**Q.** With `CC(C)(C)C1CCc2sc(C(=O)NNC(=O)CCl)cc2C1` (centres undefined) as the molecule, how does the IC90 read?
**A.** Its IC90 is 33.3 µM (active).

**Q.** For `C=CCOc1ccccc1CN(C(=O)CCl)c1ccc2c(c1)OCO2`, which IC90 is on record?
**A.** The IC90 was 8.42 µM (active).

**Q.** How did the IC90 turn out when `C/C(=N\NC(=O)c1ccncc1)c1cc2ccccc2oc1=O` was run?
**A.** The IC90 was 0.43 µM (active).

**Q.** Which IC90 does the source give for `O=C(CCl)Nc1cn(-c2ccccc2)nc1-c1ccc(F)cc1` here?
**A.** The IC90 was 49.8 µM (active).

**Q.** Which IC90 does the source give for `COc1cc2c(cc1OC)C(c1cc(Br)ccc1F)N(C(=O)CCl)CC2` (centres undefined) here?
**A.** Its IC90 is 12.1 µM (active).

**Q.** `Cc1ccc(Sc2ccc(NC(=O)CCl)cc2)c(C)c1` was tested. Which IC90 did it give?
**A.** The IC90 was 66.3 µM (active).

**Q.** With `Cc1ccc(Sc2ccc(NC(=O)CCl)cc2)cc1C` as the molecule, how does the IC90 read?
**A.** Its IC90 is 52.4 µM (active).

**Q.** Which IC90 does the source give for `CC(=O)n1cc(N(C(=O)CCl)c2ccc([N+](=O)[O-])cc2)c2ccccc21` here?
**A.** Its IC90 is 8.94 µM (active).

**Q.** With `O=C(OCn1ncc(Cl)c(Cl)c1=O)c1cccc(C(F)(F)F)c1` as the molecule, how does the IC90 read?
**A.** The IC90 was > 100 µM (active).

**Q.** Which IC90 does the source give for `O=C(CCl)N(c1ccc(Cl)cc1)c1c[nH]c2ccccc12` here?
**A.** Its IC90 is 4.5 µM (active).

**Q.** For `CC(C)c1nnc(NC(=O)c2nc(S(=O)(=O)Cc3ccc(F)cc3)ncc2Cl)s1`, which IC90 is on record?
**A.** The IC90 was > 100 µM (active).

**Q.** With `COC(=O)c1sc(-c2ccc(Cl)cc2)cc1NC(=O)/C=C/C(=O)O` as the molecule, how does the IC90 read?
**A.** The IC90 was > 100 µM (active).

**Q.** `CN(C1=C(NC(=O)c2ccc(Cl)cc2)C(=O)c2ccccc2C1=O)c1ccccc1` was tested. Which IC90 did it give?
**A.** The IC90 was 16.7 µM (active).

**Q.** How did the IC90 turn out when `CC1=NNC(=O)C1Cc1c(Cl)cccc1Cl` (centres undefined) was run?
**A.** Its IC90 is > 100 µM (active).

**Q.** How did the IC90 turn out when `COC(=O)c1sc(-c2ccc(C(C)(C)C)cc2)cc1NC(=O)/C=C/C(=O)O` was run?
**A.** The IC90 was 42.7 µM (active).

**Q.** For `CC(=O)n1cc(N(C(=O)CCl)c2ccc(C)cc2)c2ccccc21`, which IC90 is on record?
**A.** The IC90 was 5.03 µM (active).

— ChEMBL document CHEMBL1201862, “PubChem BioAssay data set” (2004)
